Reference: ChEMBL document CHEMBL1961873, “Compounds: GSK PKIS; Assays: Nanosyn kinase panel” (2012)

Tests used:
[1] = system: Epidermal growth factor receptor (Homo sapiens), P00533 [T790M]; details: at 1 µM
[2] = system: Epidermal growth factor receptor (Homo sapiens), P00533 [L858R,T790M]; details: at 0.1 µM
[3] = system: Epidermal growth factor receptor (Homo sapiens), P00533 [L858R,T790M]; details: at 1 µM
[4] = biological target: Ephrin type-A receptor 2 (Homo sapiens) (UniProt P29317); details: at 0.1 µM
Sequence of Ephrin type-A receptor 2 (Homo sapiens) (P29317 whole entry): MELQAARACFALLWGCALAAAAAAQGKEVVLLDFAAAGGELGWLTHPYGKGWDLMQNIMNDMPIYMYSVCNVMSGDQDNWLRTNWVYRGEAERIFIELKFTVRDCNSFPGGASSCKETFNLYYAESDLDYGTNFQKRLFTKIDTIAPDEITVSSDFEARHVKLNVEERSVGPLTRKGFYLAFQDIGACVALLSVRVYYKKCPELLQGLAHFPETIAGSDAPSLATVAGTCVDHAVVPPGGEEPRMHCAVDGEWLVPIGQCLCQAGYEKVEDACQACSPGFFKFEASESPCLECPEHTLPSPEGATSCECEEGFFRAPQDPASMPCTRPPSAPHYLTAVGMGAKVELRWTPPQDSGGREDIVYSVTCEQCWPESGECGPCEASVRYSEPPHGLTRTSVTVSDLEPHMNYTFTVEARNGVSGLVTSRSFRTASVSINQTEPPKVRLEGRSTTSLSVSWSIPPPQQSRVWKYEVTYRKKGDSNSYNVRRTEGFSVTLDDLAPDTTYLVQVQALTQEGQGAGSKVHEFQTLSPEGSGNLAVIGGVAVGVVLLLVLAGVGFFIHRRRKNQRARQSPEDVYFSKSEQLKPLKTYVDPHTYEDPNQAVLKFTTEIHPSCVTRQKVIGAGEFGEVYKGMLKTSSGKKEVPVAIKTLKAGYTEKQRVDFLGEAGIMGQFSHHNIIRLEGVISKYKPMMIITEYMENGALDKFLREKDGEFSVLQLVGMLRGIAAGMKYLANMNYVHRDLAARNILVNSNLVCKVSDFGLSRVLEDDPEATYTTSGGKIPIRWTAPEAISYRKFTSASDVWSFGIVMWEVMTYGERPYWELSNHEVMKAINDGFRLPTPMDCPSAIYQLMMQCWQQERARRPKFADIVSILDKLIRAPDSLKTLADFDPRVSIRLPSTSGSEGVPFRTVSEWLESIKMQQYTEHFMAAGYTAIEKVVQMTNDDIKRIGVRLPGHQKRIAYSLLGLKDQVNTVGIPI

[5] = biological target: Ephrin type-A receptor 2 (Homo sapiens) (UniProt P29317); details: at 1 µM
[6] = biological target: T1, Ephrin type-A receptor 3 (Homo sapiens) (UniProt P29320); details: at 0.1 µM
T1 sequence (whole entry): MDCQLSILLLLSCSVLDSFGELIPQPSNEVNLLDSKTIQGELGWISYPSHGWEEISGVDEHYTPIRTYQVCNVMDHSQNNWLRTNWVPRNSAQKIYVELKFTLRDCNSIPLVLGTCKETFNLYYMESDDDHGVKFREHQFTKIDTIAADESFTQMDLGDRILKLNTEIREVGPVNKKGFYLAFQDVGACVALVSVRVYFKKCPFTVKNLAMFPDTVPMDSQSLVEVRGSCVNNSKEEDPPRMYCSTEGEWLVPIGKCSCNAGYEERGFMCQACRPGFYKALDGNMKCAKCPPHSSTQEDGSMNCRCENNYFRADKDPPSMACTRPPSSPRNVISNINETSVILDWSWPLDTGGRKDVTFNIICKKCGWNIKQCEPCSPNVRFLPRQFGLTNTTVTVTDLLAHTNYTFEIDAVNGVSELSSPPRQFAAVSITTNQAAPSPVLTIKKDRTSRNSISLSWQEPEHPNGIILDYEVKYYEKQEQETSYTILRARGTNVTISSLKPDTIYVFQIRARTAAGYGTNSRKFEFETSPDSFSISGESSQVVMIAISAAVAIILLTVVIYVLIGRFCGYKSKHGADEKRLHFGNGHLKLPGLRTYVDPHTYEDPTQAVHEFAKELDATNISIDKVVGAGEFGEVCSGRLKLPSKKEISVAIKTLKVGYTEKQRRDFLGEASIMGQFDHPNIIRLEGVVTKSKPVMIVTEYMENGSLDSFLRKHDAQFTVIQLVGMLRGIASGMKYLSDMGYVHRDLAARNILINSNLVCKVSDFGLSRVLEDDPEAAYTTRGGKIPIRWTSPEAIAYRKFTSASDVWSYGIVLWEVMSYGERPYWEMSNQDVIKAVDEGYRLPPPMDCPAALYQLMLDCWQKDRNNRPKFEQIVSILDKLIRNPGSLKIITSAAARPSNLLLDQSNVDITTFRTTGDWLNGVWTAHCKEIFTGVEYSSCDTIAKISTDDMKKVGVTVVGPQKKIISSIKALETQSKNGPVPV

[7] = biological target: T1, Ephrin type-A receptor 3 (Homo sapiens); details: at 1 µM
[8] = biological target: Ephrin type-A receptor 4 (Homo sapiens) (UniProt P54764); details: at 0.1 µM
[9] = biological target: Ephrin type-A receptor 4 (Homo sapiens) (UniProt P54764); details: at 1 µM
[10] = biological target: T2, Ephrin type-B receptor 2 (Homo sapiens) (UniProt P29323); details: at 0.1 µM
T2 sequence (whole entry): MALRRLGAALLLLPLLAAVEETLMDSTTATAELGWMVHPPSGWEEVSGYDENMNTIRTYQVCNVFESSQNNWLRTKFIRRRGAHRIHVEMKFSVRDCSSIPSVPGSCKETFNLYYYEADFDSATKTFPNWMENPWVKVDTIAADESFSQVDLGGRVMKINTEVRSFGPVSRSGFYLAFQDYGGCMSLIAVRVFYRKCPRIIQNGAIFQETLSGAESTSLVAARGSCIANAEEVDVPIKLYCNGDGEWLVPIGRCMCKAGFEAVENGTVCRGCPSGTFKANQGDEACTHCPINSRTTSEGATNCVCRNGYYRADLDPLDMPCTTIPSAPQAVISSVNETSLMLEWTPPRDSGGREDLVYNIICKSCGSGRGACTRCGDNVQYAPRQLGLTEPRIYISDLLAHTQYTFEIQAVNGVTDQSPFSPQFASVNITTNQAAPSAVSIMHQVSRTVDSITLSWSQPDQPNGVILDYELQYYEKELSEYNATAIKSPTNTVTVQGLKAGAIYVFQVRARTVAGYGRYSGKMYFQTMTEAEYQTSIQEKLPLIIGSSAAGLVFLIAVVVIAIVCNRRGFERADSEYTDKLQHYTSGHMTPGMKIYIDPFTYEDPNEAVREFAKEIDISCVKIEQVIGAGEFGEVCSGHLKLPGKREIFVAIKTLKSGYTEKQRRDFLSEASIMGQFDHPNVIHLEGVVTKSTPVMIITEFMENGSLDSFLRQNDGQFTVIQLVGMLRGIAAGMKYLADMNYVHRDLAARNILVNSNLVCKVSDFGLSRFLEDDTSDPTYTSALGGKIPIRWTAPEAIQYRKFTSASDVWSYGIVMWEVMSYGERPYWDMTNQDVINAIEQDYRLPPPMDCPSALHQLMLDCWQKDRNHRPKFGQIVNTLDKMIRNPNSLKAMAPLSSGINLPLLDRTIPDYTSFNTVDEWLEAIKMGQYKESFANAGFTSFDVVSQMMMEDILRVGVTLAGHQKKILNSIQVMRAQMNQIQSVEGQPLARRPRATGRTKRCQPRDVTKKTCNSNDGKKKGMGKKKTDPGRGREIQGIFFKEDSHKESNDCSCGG

[11] = biological target: T2, Ephrin type-B receptor 2 (Homo sapiens); details: at 1 µM
[12] = biological target: T3, Ephrin type-B receptor 3 (Homo sapiens) (UniProt P54753); details: at 0.1 µM
T3 sequence (whole entry): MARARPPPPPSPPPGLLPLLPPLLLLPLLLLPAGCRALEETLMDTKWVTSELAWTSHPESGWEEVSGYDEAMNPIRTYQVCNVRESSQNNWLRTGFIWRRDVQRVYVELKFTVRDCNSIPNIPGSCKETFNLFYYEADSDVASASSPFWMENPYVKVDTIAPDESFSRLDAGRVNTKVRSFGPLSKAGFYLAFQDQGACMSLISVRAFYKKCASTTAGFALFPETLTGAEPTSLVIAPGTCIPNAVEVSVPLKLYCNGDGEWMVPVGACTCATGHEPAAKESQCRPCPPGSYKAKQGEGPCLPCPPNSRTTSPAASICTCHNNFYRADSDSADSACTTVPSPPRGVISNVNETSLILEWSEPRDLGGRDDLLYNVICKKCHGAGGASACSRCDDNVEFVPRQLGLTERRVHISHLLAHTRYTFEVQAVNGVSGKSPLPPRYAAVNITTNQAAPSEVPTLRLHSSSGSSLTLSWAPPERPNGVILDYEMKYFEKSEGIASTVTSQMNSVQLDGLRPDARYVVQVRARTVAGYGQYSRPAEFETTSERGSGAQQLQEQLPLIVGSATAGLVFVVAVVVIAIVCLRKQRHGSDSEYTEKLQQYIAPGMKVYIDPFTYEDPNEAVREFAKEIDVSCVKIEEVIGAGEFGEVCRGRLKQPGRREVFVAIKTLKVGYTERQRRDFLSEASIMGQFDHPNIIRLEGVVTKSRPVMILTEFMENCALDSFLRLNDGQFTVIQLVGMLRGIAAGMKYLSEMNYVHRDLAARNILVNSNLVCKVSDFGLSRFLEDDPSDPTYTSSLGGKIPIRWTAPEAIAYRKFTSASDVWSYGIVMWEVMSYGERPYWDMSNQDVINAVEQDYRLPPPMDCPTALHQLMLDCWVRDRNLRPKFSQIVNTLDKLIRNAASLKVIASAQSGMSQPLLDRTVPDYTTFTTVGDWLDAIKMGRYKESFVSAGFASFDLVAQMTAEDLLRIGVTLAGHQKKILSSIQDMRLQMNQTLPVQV

[13] = biological target: T3, Ephrin type-B receptor 3 (Homo sapiens); details: at 1 µM
[14] = biological target: T4, Ephrin type-B receptor 4 (Homo sapiens) (UniProt P54760); details: at 0.1 µM
T4 sequence (whole entry): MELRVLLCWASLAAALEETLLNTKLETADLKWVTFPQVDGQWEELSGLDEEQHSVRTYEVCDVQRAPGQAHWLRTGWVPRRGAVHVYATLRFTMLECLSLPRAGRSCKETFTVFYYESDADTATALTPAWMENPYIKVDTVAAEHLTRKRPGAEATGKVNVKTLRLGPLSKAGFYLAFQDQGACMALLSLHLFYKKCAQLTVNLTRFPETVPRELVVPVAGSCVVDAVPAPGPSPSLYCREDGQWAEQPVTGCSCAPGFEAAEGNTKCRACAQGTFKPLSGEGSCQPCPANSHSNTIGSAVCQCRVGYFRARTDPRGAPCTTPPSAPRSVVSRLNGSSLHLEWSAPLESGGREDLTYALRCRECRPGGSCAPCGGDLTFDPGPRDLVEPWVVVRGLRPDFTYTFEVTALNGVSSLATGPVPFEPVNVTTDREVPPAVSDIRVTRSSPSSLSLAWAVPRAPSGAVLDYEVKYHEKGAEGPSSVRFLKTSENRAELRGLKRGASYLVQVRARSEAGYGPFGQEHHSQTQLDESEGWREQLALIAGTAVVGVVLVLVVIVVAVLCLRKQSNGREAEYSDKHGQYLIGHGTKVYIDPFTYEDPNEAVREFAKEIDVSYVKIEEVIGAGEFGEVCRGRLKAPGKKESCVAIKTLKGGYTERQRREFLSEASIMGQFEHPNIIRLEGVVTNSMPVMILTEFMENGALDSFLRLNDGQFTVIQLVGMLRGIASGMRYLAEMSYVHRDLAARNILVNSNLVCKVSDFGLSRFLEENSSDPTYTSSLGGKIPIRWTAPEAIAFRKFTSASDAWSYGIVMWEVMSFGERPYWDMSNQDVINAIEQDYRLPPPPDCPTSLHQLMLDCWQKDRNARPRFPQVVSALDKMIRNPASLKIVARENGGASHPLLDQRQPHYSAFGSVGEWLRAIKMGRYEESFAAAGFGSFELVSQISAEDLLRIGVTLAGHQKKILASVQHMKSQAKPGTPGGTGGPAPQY

[15] = biological target: T4, Ephrin type-B receptor 4 (Homo sapiens); details: at 1 µM
[16] = biological target: Receptor tyrosine-protein kinase erbB-2 (Homo sapiens) (UniProt P04626); details: at 0.1 µM
[17] = biological target: Receptor tyrosine-protein kinase erbB-2 (Homo sapiens) (UniProt P04626); details: at 1 µM
[18] = biological target: Receptor tyrosine-protein kinase erbB-4 (Homo sapiens) (UniProt Q15303); details: at 0.1 µM
[19] = biological target: Receptor tyrosine-protein kinase erbB-4 (Homo sapiens) (UniProt Q15303); details: at 1 µM
[20] = biological target: Tyrosine-protein kinase Fer (Homo sapiens) (UniProt P16591); details: at 0.1 µM;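 note: reported figures are averaged percent inhibition of FER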
Sequence of Tyrosine-protein kinase Fer (Homo sapiens) (P16591 whole entry, looked up): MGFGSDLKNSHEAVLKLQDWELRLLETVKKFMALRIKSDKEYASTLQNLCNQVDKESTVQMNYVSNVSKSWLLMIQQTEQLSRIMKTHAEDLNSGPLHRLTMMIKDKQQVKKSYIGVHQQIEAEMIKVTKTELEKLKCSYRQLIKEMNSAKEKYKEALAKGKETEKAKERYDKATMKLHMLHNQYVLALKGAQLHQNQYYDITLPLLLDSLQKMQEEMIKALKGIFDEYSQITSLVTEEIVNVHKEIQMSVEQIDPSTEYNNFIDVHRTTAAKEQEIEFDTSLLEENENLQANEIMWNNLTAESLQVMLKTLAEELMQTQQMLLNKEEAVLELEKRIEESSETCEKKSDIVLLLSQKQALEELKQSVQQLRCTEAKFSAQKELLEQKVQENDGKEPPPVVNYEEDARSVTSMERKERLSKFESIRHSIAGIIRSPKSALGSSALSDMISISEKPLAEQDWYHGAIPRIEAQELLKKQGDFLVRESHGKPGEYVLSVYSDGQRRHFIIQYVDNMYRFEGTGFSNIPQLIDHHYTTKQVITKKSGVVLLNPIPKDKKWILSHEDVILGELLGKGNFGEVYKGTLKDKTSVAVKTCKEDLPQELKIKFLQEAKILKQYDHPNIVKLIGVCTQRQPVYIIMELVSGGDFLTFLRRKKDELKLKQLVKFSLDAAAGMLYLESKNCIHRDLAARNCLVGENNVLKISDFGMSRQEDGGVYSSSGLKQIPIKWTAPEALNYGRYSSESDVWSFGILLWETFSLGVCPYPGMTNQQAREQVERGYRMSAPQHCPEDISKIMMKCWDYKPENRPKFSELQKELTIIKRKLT

Sequence of Epidermal growth factor receptor (Homo sapiens), P00533 [L858R,T790M] (P00533 whole entry T790M/L858R, looked up): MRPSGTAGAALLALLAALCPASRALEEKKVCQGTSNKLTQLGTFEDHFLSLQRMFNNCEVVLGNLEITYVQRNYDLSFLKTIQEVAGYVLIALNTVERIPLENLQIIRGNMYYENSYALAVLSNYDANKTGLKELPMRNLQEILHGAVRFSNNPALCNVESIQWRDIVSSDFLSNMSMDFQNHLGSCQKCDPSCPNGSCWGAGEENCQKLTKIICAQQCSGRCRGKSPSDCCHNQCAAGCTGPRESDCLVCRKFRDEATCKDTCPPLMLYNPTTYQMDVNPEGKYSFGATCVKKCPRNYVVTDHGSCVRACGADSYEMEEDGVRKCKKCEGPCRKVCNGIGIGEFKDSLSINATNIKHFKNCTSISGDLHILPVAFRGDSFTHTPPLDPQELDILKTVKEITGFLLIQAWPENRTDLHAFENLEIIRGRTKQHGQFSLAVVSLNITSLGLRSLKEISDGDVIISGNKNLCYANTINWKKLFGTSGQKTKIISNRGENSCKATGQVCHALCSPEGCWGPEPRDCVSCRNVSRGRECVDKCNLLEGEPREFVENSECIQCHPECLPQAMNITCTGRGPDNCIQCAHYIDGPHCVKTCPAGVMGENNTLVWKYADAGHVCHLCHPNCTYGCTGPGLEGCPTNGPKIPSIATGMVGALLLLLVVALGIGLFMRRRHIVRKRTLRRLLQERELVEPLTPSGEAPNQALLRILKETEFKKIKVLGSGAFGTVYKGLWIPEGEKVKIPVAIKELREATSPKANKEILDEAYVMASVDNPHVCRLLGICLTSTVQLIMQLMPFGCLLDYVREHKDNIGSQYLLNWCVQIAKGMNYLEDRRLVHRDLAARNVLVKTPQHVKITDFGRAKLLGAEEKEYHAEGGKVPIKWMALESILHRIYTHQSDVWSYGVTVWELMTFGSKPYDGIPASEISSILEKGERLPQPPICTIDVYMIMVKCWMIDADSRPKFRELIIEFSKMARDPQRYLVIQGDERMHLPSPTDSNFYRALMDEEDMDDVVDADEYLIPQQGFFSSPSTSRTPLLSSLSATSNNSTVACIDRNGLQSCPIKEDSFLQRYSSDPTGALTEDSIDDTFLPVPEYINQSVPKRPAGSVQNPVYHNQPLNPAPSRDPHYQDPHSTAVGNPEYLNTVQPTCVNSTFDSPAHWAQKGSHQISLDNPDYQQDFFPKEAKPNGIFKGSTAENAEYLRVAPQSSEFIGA
Sequence of Epidermal growth factor receptor (Homo sapiens), P00533 [T790M] (P00533 whole entry T790M): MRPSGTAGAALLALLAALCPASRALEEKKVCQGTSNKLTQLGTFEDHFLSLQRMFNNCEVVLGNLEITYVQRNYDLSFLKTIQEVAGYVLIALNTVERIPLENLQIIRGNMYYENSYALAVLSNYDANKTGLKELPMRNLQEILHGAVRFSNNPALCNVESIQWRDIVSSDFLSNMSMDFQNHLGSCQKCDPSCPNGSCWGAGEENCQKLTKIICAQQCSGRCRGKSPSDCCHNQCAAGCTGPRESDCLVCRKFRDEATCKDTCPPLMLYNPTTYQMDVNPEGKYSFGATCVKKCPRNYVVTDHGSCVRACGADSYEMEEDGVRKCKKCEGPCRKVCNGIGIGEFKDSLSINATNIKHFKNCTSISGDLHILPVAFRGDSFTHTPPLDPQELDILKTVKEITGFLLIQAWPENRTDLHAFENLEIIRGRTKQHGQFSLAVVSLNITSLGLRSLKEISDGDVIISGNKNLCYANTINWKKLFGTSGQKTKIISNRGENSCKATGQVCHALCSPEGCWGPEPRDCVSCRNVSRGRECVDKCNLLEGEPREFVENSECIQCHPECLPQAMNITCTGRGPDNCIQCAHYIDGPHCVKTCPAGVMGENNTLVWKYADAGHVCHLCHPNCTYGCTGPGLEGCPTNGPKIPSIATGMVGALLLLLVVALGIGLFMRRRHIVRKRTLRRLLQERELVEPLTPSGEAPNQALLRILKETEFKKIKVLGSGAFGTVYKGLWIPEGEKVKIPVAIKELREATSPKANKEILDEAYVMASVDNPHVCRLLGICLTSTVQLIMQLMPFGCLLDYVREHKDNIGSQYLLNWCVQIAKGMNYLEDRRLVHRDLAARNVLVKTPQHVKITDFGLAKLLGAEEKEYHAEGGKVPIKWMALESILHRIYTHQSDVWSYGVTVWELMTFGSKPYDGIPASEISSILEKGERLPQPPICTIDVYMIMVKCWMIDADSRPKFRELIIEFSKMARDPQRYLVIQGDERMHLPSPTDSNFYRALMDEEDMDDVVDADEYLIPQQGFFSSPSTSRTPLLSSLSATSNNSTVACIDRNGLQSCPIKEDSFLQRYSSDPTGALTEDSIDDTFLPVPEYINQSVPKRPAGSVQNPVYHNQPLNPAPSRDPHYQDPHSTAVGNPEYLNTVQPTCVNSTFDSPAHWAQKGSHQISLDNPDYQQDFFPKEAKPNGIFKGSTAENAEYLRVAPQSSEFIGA

Compound	inhibition [1]	inhibition [2]	inhibition [3]	inhibition [4]	inhibition [5]	inhibition [6]	inhibition [7]	inhibition [8]	inhibition [9]	inhibition [10]	inhibition [11]	inhibition [12]	inhibition [13]	inhibition [14]	inhibition [15]	inhibition [16]	inhibition [17]	inhibition [18]	inhibition [19]	inhibition [20]
Cc1cc(O)cc(C)c1/C=C/c1cncc(C(=O)OC(C)(C)C)c1	2.69%	2.41%	0.87%	16.6%	60.8%	11.2%	22.4%	31.1%	80.6%	23%	68%	17.4%	49.2%	24.8%	70.4%	1.78%	2.48%	8.1%	16.1%	4.09%
CNC(=O)c1cncc(/C=C/c2ccccc2C)c1	4.37%	1.98%	6.74%	2.22%	3.92%	6.53%	6.47%	11.7%	26.1%	7.84%	19.7%	5.82%	4.91%	1.77%	9.19%	2.44%	6.67%	13.2%	14.8%	4.15%
Cc1cc(O)cc(C)c1/C=C/c1cncc(C(N)=O)c1	1.53%	0.06%	1.88%	8.68%	47.2%	5.13%	19.5%	18.6%	69.2%	16.3%	56.7%	5.06%	9.99%	9.23%	46.1%	5.08%	-0.51%	12.7%	14.4%	2%
CNC(=O)c1sc(-n2cnc3cc(OC)c(OC)cc32)cc1OCc1ccccc1C(F)(F)F	0.02%	0.49%	1.43%	2.6%	2.61%	3.26%	7.45%	7.55%	13.2%	5.44%	14%	4.48%	3.52%	0.98%	5.78%	2.12%	3.74%	6.92%	10.3%	2.95%
N#Cc1ccc2c(-c3ccnc(NC4CC4)n3)c(-c3ccc(F)cc3)nn2c1	2.72%	1.77%	2.17%	-2.09%	-0.16%	1.29%	4.31%	5.96%	15.6%	8.8%	24.5%	5.62%	4.39%	-0.62%	2.45%	1.97%	5%	5.5%	13.4%	-2.41%
CCn1c(-c2nonc2N)nc2cncc(C(=O)NCCNC)c21	4.6%	1.4%	5.19%	0.81%	-0.9%	1.15%	5.09%	7.32%	10.1%	12.1%	7.7%	3.02%	3.19%	-0.07%	0.78%	5.03%	3.74%	10.7%	12.2%	4.13%
